An excerpt weighted towards active compounds, which were near 7.6% of everything screened.
Giardia kill: Giardia lamblia killing; Giardia lamblia trophozoite viability; activity change, % at 7.66 µM, hits read low; actives 0.15% (n = 340,000); AID 540267; in the data active means activity change below about -80%; inconclusive means between about -30% and that limit;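 further: parasites exposed to compound for two days anaerobically before the ATP read; on the % scale 0 is the no-effect control and ±100 the full control effect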
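Luminescent ATP signal served as the viability read-out, measured 15-30 min after adding ATP detection reagent to trophozoites that had been incubated with compounds for 48 hrs at 37 deg C anaerobically at 100 cells/well.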
ELG1 DNA repair: blocks ELG1-dependent DNA repair in HEK293T cells; actives 2.3% (n = 330,000); AID 504467; HEK293T ELG1-luciferase reporter, luminescence, 16 h; DNA damage induced by 5-fluorouridine; Potency, µM (titrated, usually from 46.1 µM), for inactives: at the highest dose activity change, negative = inhibition, usual class: inhibitors; further: potency means the concentration at half of the fitted maximal effect; on the % scale 0 is the no-effect control and ±100 the full control effect; nearly all actives have a fitted effect of over 55% in size
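DMSO vehicle served as the neutral condition. Each well held 2,000 cells given 5-fluorouridine plus compound; after 16 hr at 37 °C/5% CO2, ONE-Glo was added and luciferase measured 30 min later.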
VP16 counter: counter-screen for ROR gamma inhibitors: Gal4-VP16 reporter | Drosophila S2 Gal4-VP16 UAS-luciferase, luminescence, 20 h | Potency, µM (series often up to 53.6 µM), without a hit: at the highest dose activity, negative = inhibition, usual class: inhibitors | actives 3.5% (n = 310,000) | AID 2546;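 further: Gal4-VP16 expression switched on by copper sulfate through the metallothionein promoter; potency means the concentration at half of the fitted maximal effect; on the % scale 0 is the no-effect control and ±100 the full control effect; nearly all actives have a fitted effect of over 50% in size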
RORg inh: inhibitors of mouse ROR gamma transcriptional activity; AID 2551; Drosophila S2 Gal4-RORgamma UAS-luciferase reporter, 20 h; P51450; Potency, µM (highest dose often 53.6 µM), for the others: top-dose activity change, negative = inhibition, hits mostly inhibitors; actives 5.4% (n = 310,000); further: potency means the concentration at half of the fitted maximal effect; on the % scale 0 is the no-effect control and ±100 the full control effect; nearly all actives have a fitted effect of over 60% in size
Target sequence (P51450 whole entry, looked up, the tested form may be a part): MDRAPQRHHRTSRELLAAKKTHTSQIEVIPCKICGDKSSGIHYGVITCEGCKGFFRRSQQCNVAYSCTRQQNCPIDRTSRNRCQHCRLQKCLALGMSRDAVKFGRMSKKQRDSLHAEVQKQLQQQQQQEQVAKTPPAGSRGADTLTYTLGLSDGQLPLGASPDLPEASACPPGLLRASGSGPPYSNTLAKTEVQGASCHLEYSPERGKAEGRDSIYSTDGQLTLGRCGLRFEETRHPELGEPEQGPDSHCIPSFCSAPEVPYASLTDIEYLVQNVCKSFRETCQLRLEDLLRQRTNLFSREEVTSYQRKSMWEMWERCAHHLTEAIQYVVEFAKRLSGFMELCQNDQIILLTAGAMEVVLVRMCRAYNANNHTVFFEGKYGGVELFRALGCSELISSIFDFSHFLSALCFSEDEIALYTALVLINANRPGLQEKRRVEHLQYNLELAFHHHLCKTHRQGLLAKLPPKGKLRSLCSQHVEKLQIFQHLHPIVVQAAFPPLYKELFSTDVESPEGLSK
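Compounds are pin-transferred onto Drosophila Schneider cells expressing a copper-inducible Gal4–ROR gamma transactivation domain fusion. After 1 hr, copper sulfate is added to 700 uM final; luciferase is read 20 hr later.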
p53 reactivator: mutant p53 re-activation in reporter cells; H1299 p53-A138V BP100-luciferase reporter, luminescence, 24 h; Potency, µM (titrated, usually from 92.2 µM), inactives show at the highest dose activity change, positive = activation, hits mostly activators; actives 0.063% (n = 320,000); AID 504706; further: potency means the concentration at half of the fitted maximal effect; % of control where 0% means no effect; nearly all actives have a fitted effect of over 45% in size
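H1299 (p53-null), stable ts p53-A138V + BP100-Luc; 1000 cells/well, Opti-MEM/10% FBS; cpd 4 pt, 1:5; 24 h, 37 deg C, 5% CO2; detection reagent 10 min RT; luminescence.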
BRCA1 expr up: activators of BRCA1 expression | Potency, µM (doses to about 46.1 µM), without a hit: at the highest dose activation, most hits filed as activators | actives 1.1% (n = 380,000) | MCF7-BRCA1-FFLuc reporter, luminescence, 48 h; response scale: scaled: vehicle 0%, 10 µM genistein 100%; further: potency means the concentration at half of the fitted maximal effect; nearly all actives have a fitted effect of over 80% in size
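Compounds are tested at multiple concentrations on MCF7 BRCA1-luciferase reporter cells seeded at 2000 per well; after 48 h, a single luminescence end-point is taken and curves fitted to the normalized data.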
* marks the source's active call; other numbers are inactive results; [ ] = dose if it differs, or a comment. Unless noted, the call rests on the fitted dose curve; in most records, active means well fitted curve in the direction sought with a large enough effect; inconclusive means small, poorly fitted or top-dose-only effect, or another doubt; inactive means no such curve, though single readings can be large; an effect the other way counts as inactive or inconclusive.

How did O=C(CSc1nc2ccc(Nc3nc(N4CCOCC4)nc(N4CCOCC4)n3)cc2s1)N1CCOCC1 do in these assays?
Giardia kill: -6.9; ELG1 DNA repair: 2.59µM*; VP16 counter: -19.4%; RORg inh: -7.3%; p53 reactivator: -12.4%; BRCA1 expr up: -37.6%

Results for COc1ccc(CCNS(=O)(=O)c2ccc3c(c2)NC(=O)C(C)S3)cc1OC (stereo not drawn) ?
Giardia kill: -8.8; ELG1 DNA repair: -28.4%; VP16 counter: -4.6%; RORg inh: -24.3%; p53 reactivator: -14.1%; BRCA1 expr up: 1.4%

What do the screens show for `Cc1cc2ncc(-c3cccs3)nc2cc1C`?
Giardia kill: inconclusive; ELG1 DNA repair: inconclusive; VP16 counter: inconclusive; RORg inh: 10µM*; BRCA1 expr up: 41.2%

Results for C(=N\NCc1ccccc1)/c1ccc2nccnc2c1 ?
Giardia kill: 1.6; ELG1 DNA repair: inconclusive; VP16 counter: inconclusive; RORg inh: inconclusive; p53 reactivator: 7.3%; BRCA1 expr up: 4.47µM*

Results for O=C(NCC1CCCO1)c1ccccc1 (stereo not drawn) ?
Giardia kill: -0.5; VP16 counter: 0.8%; RORg inh: -11.7%; BRCA1 expr up: 1.2%

How did Cc1ccc(NC(=O)c2nc[nH]c2C(=O)Nc2ccc(C)cc2)cc1 do in these assays?
Giardia kill: -1.4; ELG1 DNA repair: 19.5%; VP16 counter: 2.82µM*; RORg inh: 1.41µM*; p53 reactivator: 6.5%; BRCA1 expr up: -22.2%

Results for O=C(c1ccc(S(=O)(=O)c2cccc(Cl)c2)c([N+](=O)[O-])c1)N1CCN(c2ccccn2)CC1 ?
Giardia kill: 1.9; ELG1 DNA repair: 18.3µM*; VP16 counter: inconclusive; RORg inh: inconclusive; p53 reactivator: -9.8%; BRCA1 expr up: -90.7%

Results for CC1(c2ccccc2)CC2CC(c3ccccc3)N1O2 (stereo not drawn) ?
Giardia kill: 4.5; ELG1 DNA repair: -2.2%; VP16 counter: 4.8%; RORg inh: -1.3%; p53 reactivator: -4.4%; BRCA1 expr up: -13.2%

How did COc1ccc(NS(=O)(=O)c2ccc(OCC(=O)N3CCOCC3)cc2)cc1Cl do in these assays?
Giardia kill: 18.3; ELG1 DNA repair: inconclusive; VP16 counter: -21.6%; RORg inh: inconclusive; p53 reactivator: -12.1%; BRCA1 expr up: -32.4%

What do the screens show for `CS(=O)(=O)N1CCc2cc(S(=O)(=O)Nc3ccc4c(c3)OCCO4)ccc21`?
Giardia kill: 0.2; ELG1 DNA repair: inconclusive; VP16 counter: 17.8µM*; RORg inh: inconclusive; p53 reactivator: -23.3%; BRCA1 expr up: -70.7%

How did CCOC(=O)N/N=C\c1ccc(C)s1 do in these assays?
Giardia kill: -5.9; ELG1 DNA repair: inconclusive; VP16 counter: inconclusive; RORg inh: 18.2%; p53 reactivator: inconclusive; BRCA1 expr up: 87.6%

Results for COc1ccc(-c2cc3nc(-c4ccccc4)cc(N4CCN(C(C)=O)CC4)n3n2)cc1 ?
BRCA1 expr up: -18.1%

Results for O=C(Nc1ccccc1C(=O)N/N=C/c1ccc(O)cc1)c1ccccc1 ?
Giardia kill: -17.4; ELG1 DNA repair: inconclusive; VP16 counter: inconclusive; RORg inh: -39.6%; p53 reactivator: inconclusive; BRCA1 expr up: 23.3%

How did Fc1ccccc1Nc1nc(N2CCOCC2)nc(N2CCOCC2)n1 do in these assays?
Giardia kill: 0.1; ELG1 DNA repair: 5.8µM*; VP16 counter: -6.9%; RORg inh: 26.1%; p53 reactivator: 5.4%; BRCA1 expr up: -26.2%

What do the screens show for `Clc1ccc(SCc2cc(N3CCOCC3)nc(-c3ccccn3)n2)cc1`?
Giardia kill: -7.2; ELG1 DNA repair: inconclusive; VP16 counter: 4.47µM*; RORg inh: 0.562µM*; p53 reactivator: -4.8%; BRCA1 expr up: -57.7%

What do the screens show for `CCOC(=O)N1CCN(C(=O)/C(=C/c2ccc(OC)c(OC)c2)NC(=O)c2ccccc2)CC1`?
Giardia kill: 9.4; ELG1 DNA repair: 8.4%; VP16 counter: 2.8%; RORg inh: 1.8%; p53 reactivator: -0.3%; BRCA1 expr up: -0.4%

What do the screens show for `CC1Cc2ccccc2N1C(=O)c1ccc(Br)o1` (stereo not drawn)?
Giardia kill: 10.5; BRCA1 expr up: inconclusive

What do the screens show for `Cn1cccc1/C=N\NC(=O)c1cncc(Br)c1`?
Giardia kill: -28.7; ELG1 DNA repair: inconclusive; VP16 counter: inconclusive; RORg inh: 12.6µM*; p53 reactivator: 4.6%; BRCA1 expr up: 1.9%

How did Cc1cccc(N2CCN(C(=O)c3cc4n(n3)C(C(F)(F)F)CC(c3ccco3)N4)CC2)c1C (stereo not drawn) do in these assays?
Giardia kill: 0.0; ELG1 DNA repair: 20.6µM*; VP16 counter: inconclusive; RORg inh: 2.3%; p53 reactivator: -26.0%; BRCA1 expr up: -88.6%

How did Cc1onc(-c2ccccc2Cl)c1-c1nc(-c2ccccn2)no1 do in these assays?
Giardia kill: -2.9; ELG1 DNA repair: 2.7%; VP16 counter: -5.1%; RORg inh: -29.5%; p53 reactivator: 12.0%; BRCA1 expr up: -34.6%

Results for O=c1c2ccccc2nc(-c2ccc(Cl)c(Cl)c2)n1O ?
Giardia kill: -4.8; ELG1 DNA repair: -19.5%; VP16 counter: inconclusive; RORg inh: inconclusive; p53 reactivator: 2.7%; BRCA1 expr up: -75.5%

Results for CSc1ccccc1OCc1cc(C(=O)N(C)C(C)c2ccccn2)no1 (stereo not drawn) ?
Giardia kill: -7.2; ELG1 DNA repair: 3.4%; VP16 counter: -13.9%; RORg inh: -2.4%; p53 reactivator: -9.8%; BRCA1 expr up: -1.9%

Results for CCOC(=O)[C@]12CCC=C1N(Cc1ccco1)C(=O)[C@H](CC(=O)N1CCN(C(=O)c3ccco3)CC1)C2 ?
BRCA1 expr up: 9.8%

Results for CC(C)(C)C(=O)Cn1c[n+](N)cn1 ?
Giardia kill: 2.3; ELG1 DNA repair: 14.8%; VP16 counter: 15.5%; RORg inh: -6.7%; p53 reactivator: 16.3%; BRCA1 expr up: -12.0%

Results for CC(C)c1ccc(/C=C(\c2nc3ccccc3[nH]2)S(=O)(=O)c2ccccc2)cc1 ?
Giardia kill: -13.9; ELG1 DNA repair: inconclusive; VP16 counter: inconclusive; RORg inh: inconclusive; p53 reactivator: -18.6%; BRCA1 expr up: -94.9%

What do the screens show for `CC(OC(=O)c1ccc2ncsc2c1)C(=O)NCc1ccccc1` (stereo not drawn)?
ELG1 DNA repair: 16.9%; VP16 counter: 2.8%; RORg inh: inconclusive; p53 reactivator: 18.8%

Results for O=C(N/N=C/c1ccccn1)c1cc(-c2cccc3ccccc23)n[nH]1 ?
Giardia kill: -6.2; ELG1 DNA repair: -26.1%; VP16 counter: 12.7%; RORg inh: -36.9%; p53 reactivator: 24.5%; BRCA1 expr up: 55.1%

Screening data (PubChem)
